DAX1 inh-1: NR0B1 (DAX1) inhibition. inhibition, % at 6.75 µM. HEK293 Gal4-DAX1 luciferase reporter, luminescence. actives 0.99% (n = 340,000);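 active = inhibition above the mean over all tested compounds plus 3 SD, cut at about 4.2% in these data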;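 also: 0% = DAX1-transfected cells with DMSO and 100% = empty-vector control cells with DMSO; inhibition shows as a rise in luminescence from relieved DAX1 repression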
Target sequence (P51843 207-470 limits assumed): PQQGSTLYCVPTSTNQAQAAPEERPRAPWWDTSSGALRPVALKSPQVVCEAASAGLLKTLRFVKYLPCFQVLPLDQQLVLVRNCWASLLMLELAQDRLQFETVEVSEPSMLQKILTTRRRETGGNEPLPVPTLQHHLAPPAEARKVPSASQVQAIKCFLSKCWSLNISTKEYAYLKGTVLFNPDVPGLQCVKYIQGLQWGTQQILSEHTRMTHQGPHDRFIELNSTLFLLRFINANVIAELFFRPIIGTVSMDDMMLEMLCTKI
hcDAF-12 act: H. contortus DAF-12 activation, primary screen; HEK293 hcDAF-12 lit1-tk-luc reporter, luminescence; 0% DMSO, 100% Δ7-dafachronic acid; activation, % at 6.8 µM; actives 1.4% (n = 370,000); AID 652067;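 active = activation above the mean of all tested compounds plus 3 SD, cut at about 5.5% in these data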;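 also: 100% = response to 3 µM Δ7-dafachronic acid high control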
hgDAF12 agonist: activates the H. glycines DAF-12 receptor ligand-binding domain; AID 687014; activation, % at 6.8 µM; actives 1.8% (n = 370,000); HEK293 GAL4-hgDAF12 UAS-luciferase reporter, agonist luminescence; normalized to butyrate control;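 active = activation above a cutoff set at the mean of all screened compounds plus 3 SD, cut at about 10% in these data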;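 also: 0% = DMSO wells and 100% = sodium butyrate wells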
DAX1 inh-2: inhibitors of DAX1 repression of SF-1 activated StAR promoter. HEK293T StAR-luciferase reporter, SF-1/DAX-1 repression relief. inhibition, % at 6.8 µM. actives 1.1% (n = 370,000). AID 652010;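 active = inhibition above the mean over all tested compounds plus 3 SD, cut at about 3.6% in these data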;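 also: 0% = DAX-1 cells with DMSO and 100% = cells lacking DAX-1 with DMSO; higher inhibition means more luminescence from relief of DAX-1 repression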
GAA850 FXN act: activators of GAA850 frataxin (FXN) promoter | AID 540364 | activation, % at 6 µM | HEK293 lucGAA850 FXN promoter luciferase reporter, 24 h; percent of 10 µM SAHA response | actives 0.56% (n = 360,000);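 active = activation above the average of all compounds screened plus 3 SD, cutoff fixed separately per campaign, cut at about 7.5% in these data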;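 also: 0% = DMSO wells and 100% = 10 µM SAHA wells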
ssDAF-12 act: activators of S. stercoralis DAF-12 nuclear receptor | HEK293 ssDAF-12/GRIP1 lit1-tk-luc reporter, luminescence; % of 3 µM dafachronic acid response | activation, % at 6.8 µM | actives 1% (n = 370,000) | AID 652126;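 active = activation above the mean over all tested compounds plus 3 SD, cut at about 0.9% in these data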;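 also: 0% = DMSO-only wells and 100% = 3 µM delta7-dafachronic acid wells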
DAX1 conf: NR0B1 (human) inhibition, confirmation. shares compounds with DAX1 inh-2. HEK293T StAR-promoter luciferase reporter, SF-1/DAX-1 repression. inhibition, % at 6.8 µM. actives 87% (n = 2,400). AID 652134;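 active = inhibition above the average of every tested compound plus 3 SD, cut at about 3.8% in these data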;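 also: 0% = DAX-1 cells with DMSO and 100% = no DAX-1 control cells with DMSO; active compounds raise luminescence by relieving repression of the StAR reporter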
Target sequence (P51843 whole entry, looked up): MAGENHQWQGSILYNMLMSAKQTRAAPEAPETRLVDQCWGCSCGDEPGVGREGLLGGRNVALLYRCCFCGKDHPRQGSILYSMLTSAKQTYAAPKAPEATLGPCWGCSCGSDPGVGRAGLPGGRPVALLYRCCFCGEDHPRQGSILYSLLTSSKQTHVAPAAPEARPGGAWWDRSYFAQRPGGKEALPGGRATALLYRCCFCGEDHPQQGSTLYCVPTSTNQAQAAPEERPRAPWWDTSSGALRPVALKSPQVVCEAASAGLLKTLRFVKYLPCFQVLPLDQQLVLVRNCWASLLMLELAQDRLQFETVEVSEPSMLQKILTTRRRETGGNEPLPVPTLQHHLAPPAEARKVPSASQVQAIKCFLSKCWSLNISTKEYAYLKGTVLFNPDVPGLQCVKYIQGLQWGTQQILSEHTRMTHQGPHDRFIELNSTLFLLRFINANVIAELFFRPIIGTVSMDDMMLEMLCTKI
SF1 mutant ctr: counter-screen for DAX1 inhibitors: nonselective inhibitors with SF-1 AF2 mutant. shares compounds with DAX1 inh-2. HEK293 StAR-luciferase, luminescence. inhibition, % at 6.8 µM. actives 78% (n = 2,400);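 active = inhibition above the mean of all tested compounds plus 3 SD, cut at about 3% in these data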;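 also: 0% = DAX-1 transfected cells with DMSO and 100% = cells without DAX-1 with DMSO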
Starred values were filed as active, the others as inactive; nt = no result shown. Hits are enriched below; roughly 4.5% of the tested compounds scored in any of these assays.

SMILES | DAX1 inh-1 | hcDAF-12 act | hgDAF12 agonist | DAX1 inh-2 | GAA850 FXN act | ssDAF-12 act | DAX1 conf | SF1 mutant ctr
C/C(=N\NC(=O)c1ccoc1C)c1ccc(Br)s1 | 2 | 2 | 10 | 5.8* | 2 | -1 | 2 | 0
Cc1ccc(-c2cc(C(=O)NN=Cc3sccc3C)[nH]n2)cc1C | nt | 4 | 0 | 0 | nt | -2 | nt | nt
Oc1c(C2=NCCNC(C(F)(F)F)=C2)ccc2ccccc12 | 2 | 3 | 19* | 4.7* | 6 | 1 | 6.5* | 4.6*
Clc1ccc(-c2nc3c4ccccc4ccn3c2Cc2ccccc2)cc1 | 2 | 3 | 5 | 2 | 1 | 0 | nt | nt
C[C@@H]1/C=C/CC(=O)N2[C@H](CC(=O)N[C@@H]1c1ccccc1)C[C@@H](C)[C@H]2c1ccccc1 | nt | 0 | -1 | 0 | nt | -1 | nt | nt
CCOc1ncccc1C(=O)NCC(c1ccccc1)N(C)C (stereo unspecified) | 1 | 4 | -1 | 5.1* | 2 | 0 | 8.1* | 4.0*
COc1ccc(C(CNC(=O)c2cccc(S(=O)(=O)Nc3ccccc3OC)c2)N2CCCC2)cc1 (stereo unspecified) | 1 | -1 | 0 | 5.7* | 0 | -1 | 6.3* | 3.4*
CCC(=O)NCCc1nc2cc(NC(=O)c3ccc(Cl)cc3)ccc2n1C | 0 | 3 | 10 | 1 | 5 | -1 | nt | nt
COc1ccc(-c2cc3nc4n(c(=O)c3s2)CCC4)cc1 | -5 | 5 | 7 | 6.6* | -5 | 0 | 7.3* | -1
CCOc1ccc(C=Nn2c(-c3cccc(OC(C)C)c3)n[nH]c2=S)cc1 | nt | 0 | 0 | 1 | nt | -2 | nt | nt
CC(C)[C@H](NC(=O)c1ccccc1)C(=O)N1CCC[C@H]1C(=O)NCCc1ccccc1Cl | nt | -2 | 5 | -1 | nt | -1 | nt | nt
Cc1ccc(NC(=O)c2cccc3c2-c2ccccc2C3=O)c(C)c1 | nt | 1 | 3 | 0 | nt | -1 | nt | nt
O=C(Nc1ccc([N+](=O)[O-])cc1)c1ccc(S(=O)(=O)N2CCCC2)cc1 | -2 | -3 | -3 | 0 | -1 | -2 | nt | nt
O=C(Nc1ccc2nc3n(c(=O)c2c1)CCCCC3)c1ccccn1 | 2 | 2 | 13* | 4.8* | 3 | 0 | 9.1* | 4.7*
COc1ccccc1-n1nnnc1SCC(=O)NCC1CCCO1 (stereo unspecified) | 0 | -1 | 3 | -1 | -1 | -1 | nt | nt
CCC(c1nnnn1-c1ccc2c(c1)OCCO2)N1CCN(CC)CC1 (stereo unspecified) | nt | 0 | 0 | 5.4* | nt | -1 | 3 | 2
O=c1oc2cc(O)ccc2cc1-c1nc2ccccc2o1 | nt | 3 | 9 | 5.4* | nt | 0 | 6.4* | 3.3*
O=C(N[C@H]1/C=C\[C@@H](O)CCCC1)OCc1ccccc1 | 3 | 5 | 11* | 7.6* | 2 | 1 | 11* | 9.1*
Cc1cc(=O)[nH]c(SCC(=O)Nc2cccc(Cl)c2F)n1 | nt | -2 | -1 | -1 | nt | -2 | nt | nt
O=C(NC(=S)NNC(=O)c1ccc(Cl)cc1Cl)c1cccnc1 | -1 | -1 | 1 | 1 | 2 | 0 | nt | nt
Cc1ccc2nc(-c3ccc(C#N)cc3)c(Cc3ccccn3)n2c1 | nt | 1 | 6 | 3 | nt | 0 | nt | nt
COC(=O)[C@]12C[C@H](CC(=O)NCC3CCCCC3)C(=O)N(Cc3ccc(Cl)cc3Cl)C1=C[C@H](C(C)C)O[C@@H]2C1CC1 | nt | -1 | 2 | 0 | nt | -2 | nt | nt
O=C(NCCCN1CCCC1=O)C(=O)Nc1cccc(F)c1 | 0 | 1 | 10 | 5.9* | 4 | 0 | 7.5* | 5.3*
O=C(N/N=C/c1cccc2ccccc12)c1cccc(F)c1 | 0 | 3 | 8 | 5.1* | 3 | 0 | 2 | 2
O=C(OCC(=O)N1CCCCC1)c1cc(=O)[nH]c2ccccc12 | 1 | 3 | 6 | 4.9* | 1 | -1 | 3 | 2
SMILES | DAX1 inh-1 | hcDAF-12 act | hgDAF12 agonist | DAX1 inh-2 | GAA850 FXN act | ssDAF-12 act | DAX1 conf | SF1 mutant ctr
Cc1ccn2cc(-c3ccc(NC(=O)c4ccco4)cc3)nc2c1 | 0 | 2 | 11* | 5.0* | 6 | 0 | 11* | 8.6*
Cc1cccc(Nc2nn3c(=O)c4ccccc4nc3s2)c1 | 2 | 2 | 5 | 0 | 3 | -1 | nt | nt
COc1ccc(-c2cccc3[nH]c4c(c23)CCN2C(=O)[C@H]3[C@H](C)ON(C)[C@H]3C[C@@H]42)cc1 | nt | -2 | -3 | -1 | nt | -1 | nt | nt
C(=N\Nc1ccccn1)/c1ccc(N2CCOCC2)cc1 | 0 | 3 | 11* | 5.0* | 2 | -1 | 8.8* | 7.0*
O=C(NCCc1ccccc1)c1ccc([N+](=O)[O-])cc1 | -2 | 6 | 10 | 5.3* | 0 | 1 | 13* | 7.1*
CCCN1CCN(CCCNC(=O)C(CC)n2nc(C)c3sc4ccccc4c3c2=O)CC1 (stereo unspecified) | 1 | 2 | 1 | 5.3* | 0 | -1 | 3 | 4.3*
Cc1cc(C(F)(F)F)c(C#N)c(SCC(=O)Nc2nc3ccccc3s2)n1 | 2 | -1 | -12 | -1 | -8 | -2 | nt | nt
CCOc1c(Cl)cc(C(=O)Nc2cccc(C(=O)O)c2)cc1Cl | -3 | 4 | 6 | 7.6* | 4 | 0 | 6.5* | 4.6*
CCOC(=O)C1(Cc2ccccc2)CCN(Cc2ccc(C(F)(F)F)cc2)CC1 | nt | 0 | 4 | 0 | nt | -1 | nt | nt
O=C(NN=C1CCC(=NNC(=O)c2ccccn2)CC1)c1ccccn1 | 0 | 6 | 17* | 5.7* | 6 | 0 | 1 | 1
CC(C)N1CCc2c(sc(NC(=O)C(F)F)c2-c2nc3ccccc3s2)C1 | nt | 0 | 5 | nt | nt | -2 | nt | nt
CC(=O)N1CCN(C(=O)c2oc3ccccc3c2C)CC1 | 1 | 2 | 1 | 5.3* | 1 | -1 | 3 | 3.7*
COc1ccc(/C=N/Nc2ccc(C(=O)O)cc2)cc1OC | 1 | 6.1* | 11* | 5.3* | 7 | 0 | 17* | 5.8*
O=C(NNC(=O)c1ccccc1O)c1cccc(Br)c1 | 2 | 1 | 7 | 1 | 3 | -1 | nt | nt
Cc1ccsc1C(=O)OCC(=O)N1CCc2ccccc2C1 | 2 | 2 | 11* | 6.9* | 6 | 0 | 13* | 5.9*
Cc1ccsc1C(=O)OCC(=O)N(C)C1CCCCC1 | 1 | 5.9* | 12* | 10* | 0 | 0 | 11* | 6.3*

From PubChem BioAssay
